Measurements taken from PubChem BioAssay (NCATS).
Results filed as inconclusive are left out. Calls of active or inactive are those of the source. Unless noted, calls follow the shape of the full dose curve.

Columns and labels:
[1] = Validation screen for inhibitors of Lassa infection (AID 463096); also: potency is read from the fitted curve at half-maximal effect
[2] = Inducers of the Endoplasmic Reticulum Stress Response (ERSR) in human glioma: Validation (AID 504836; active = well fitted curve in the direction sought with a large enough effect; an effect the other way counts as inactive or inconclusive; also: 0% is about no effect)
In short: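 Stably transfected U87-MG glioma cells carrying a GRP78-based luciferase sensor; 16 h compound incubation. Luminescence end-point read 10 min after Bright-Glo addition at room temperature.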

[3] = qHTS for Inhibitors of the Functional Ribonucleoprotein Complex (vRNP) of Lassa (LASV) Arenavirus: LASV Primary Screen - GLuc reporter signal (AID 1347082; calls by dose curve; tested in HEK293 reporter line; also: series mostly up to about 57 µM; % is scaled to controls: 0 for no effect and ±100 for the full control effect; nearly all actives have a fitted effect of over 60% in size)
[4] = qHTS for Inhibitors of the Functional Ribonucleoprotein Complex (vRNP) of Lassa (LASV) Arenavirus: Viability assay - alamar blue signal for LASV Primary Screen (AID 1347083; calls by dose curve; tested in HEK293 reporter line; also: series mostly up to about 57 µM; % is scaled to controls: 0 for no effect and ±100 for the full control effect; nearly all actives have a fitted effect of over 80% in size)
[5] = qHTS for Inhibitors of the Functional Ribonucleoprotein Complex (vRNP) of Lymphocytic Choriomeningitis Arenaviruses (LCMV): Viability assay - alamar blue signal for LCMV Primary Screen (AID 1347085; calls by dose curve; tested in HEK293 reporter line; also: series mostly up to about 57 µM; % is scaled to controls: 0 for no effect and ±100 for the full control effect; nearly all actives have a fitted effect of over 80% in size)
[6] = target: Nucleoprotein (Lymphocytic choriomeningitis virus (strain Armstrong)) (UniProt P09992); assay: qHTS for Inhibitors of the Functional Ribonucleoprotein Complex (vRNP) of Lymphocytic Choriomeningitis Arenaviruses (LCMV): LCMV Primary Screen - GLuc reporter signal (AID 1347086); also: series mostly up to about 57 µM; % is scaled to controls: 0 for no effect and ±100 for the full control effect; nearly all actives have a fitted effect of over 70% in size
[7] = target: Alpha-galactosidase (Coffea arabica) (UniProt Q42656); assay: Counterscreen for Glucocerebrosidase Inhibitors: qHTS Assay for Coffee Bean alpha-Galactosidase at pH 4.5 (AID 957; active = well fitted curve in the direction sought with a large enough effect; an effect the other way counts as inactive or inconclusive;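 also: series mostly up to about 77 µM; plate controls were enzyme alone for no effect and no enzyme for full effect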)
In short: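 Coffee bean enzyme (2 nM) with 80 uM 4-methylumbelliferyl alpha-D-galactopyranoside in 50 mM citric acid, 0.005% Tween-20, pH 4.5, 20 min at room temperature; compounds 0.7 nM–77 uM. Stopped at pH 10, fluorescence 365/440 nm; AC50 from Hill fits.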

[8] = target: Arylsulfatase A (Homo sapiens) (UniProt P15289); assay: qHTS screen for enhancers of Arylsulfatase A (ASA1): LOPAC Validation Assay (AID 720538; active = well fitted curve in the direction sought with a large enough effect; an effect the other way counts as inactive or inconclusive; also: 0% is about no effect)
In short: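 SV40-transformed skin fibroblasts from an MLD patient (ASA-I179S) were treated with compounds for 48h at 37 degree C, then lysed with 0.5mM pNCS final substrate for 14h at room temperature; NaOH stop, fluorescence read (Ex=525 nm; Em=598 nm).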

[9] = target: Alpha-galactosidase (Coffea arabica) (UniProt Q42656); assay: Counterscreen for Glucocerebrosidase Inhibitors: qHTS Assay for Coffee Bean alpha-Galactosidase at pH 5.9 (AID 998; active = well fitted curve in the direction sought with a large enough effect; an effect the other way counts as inactive or inconclusive;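 also: plate controls were uninhibited enzyme for no effect and no-enzyme basal signal for full effect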)
In short: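 Green coffee bean enzyme (2 nM) with 4-methylumbelliferyl alpha-D-galactopyranoside (80 uM) in 50 mM citric acid, 0.005% Tween-20, pH 5.9, 20 min at room temperature; compounds 0.7 nM–77 uM. Stopped at pH 10, fluorescence Ex365/Em440; Hill-fit AC50.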

[10] = qHTS for Activators of Parkin Expression: LOPAC Validation Assay (FLuc Reporter) (AID 720573; active = well fitted curve in the direction sought with a large enough effect; an effect the other way counts as inactive or inconclusive;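 also: 0% = DMSO and 100% = positive control compounds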)
In short: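 Neuronal cell line stably carrying FLuc/NLuc coincidence reporter under Parkin promoter; cells plated 24 h, then compounds added in 7-point dose response for 24 h at 37 C. FLuc luminescence read; normalized to DMSO and positive control (100%).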

[11] = target: Bile acid receptor (Homo sapiens) (UniProt Q96RI1); assay: qHTS assay for small molecule agonists of farnesoid X receptor signaling (AID 588527); details: HEK293T FXR-UAS-bla, beta-lactamase ratio, 16 h; activation: active compounds read high;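 also: series mostly up to about 77 µM; 0% = vehicle basal and 100% = reference agonist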
In short: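 Read-out: beta-lactamase reporter fluorescence with CCF4 substrate in GeneBLAzer FXR-UAS-bla HEK293T cells, after 16 h compound exposure at 37 C. Response scaled between DMSO basal (0%) and chenodeoxycholic acid at 100 uM (100%).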

Chain of Nucleoprotein (Lymphocytic choriomeningitis virus (strain Armstrong)) (P09992 whole entry, looked up): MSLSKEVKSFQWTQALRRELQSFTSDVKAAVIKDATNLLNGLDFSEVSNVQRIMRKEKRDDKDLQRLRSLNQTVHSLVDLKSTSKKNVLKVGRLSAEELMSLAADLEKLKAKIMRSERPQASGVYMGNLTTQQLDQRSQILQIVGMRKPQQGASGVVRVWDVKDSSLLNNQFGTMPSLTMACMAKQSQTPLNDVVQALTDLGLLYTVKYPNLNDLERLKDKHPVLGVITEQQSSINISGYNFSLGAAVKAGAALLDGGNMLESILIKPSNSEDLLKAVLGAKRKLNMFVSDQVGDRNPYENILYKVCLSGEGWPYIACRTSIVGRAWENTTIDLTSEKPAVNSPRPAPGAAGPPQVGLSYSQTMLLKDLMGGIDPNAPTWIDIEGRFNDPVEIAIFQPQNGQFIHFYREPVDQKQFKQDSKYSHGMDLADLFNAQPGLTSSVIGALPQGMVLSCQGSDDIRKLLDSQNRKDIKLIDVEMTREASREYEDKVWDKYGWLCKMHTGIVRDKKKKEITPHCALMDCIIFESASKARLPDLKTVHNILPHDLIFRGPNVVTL
Chain of Alpha-galactosidase (Coffea arabica) (Q42656 whole entry, looked up): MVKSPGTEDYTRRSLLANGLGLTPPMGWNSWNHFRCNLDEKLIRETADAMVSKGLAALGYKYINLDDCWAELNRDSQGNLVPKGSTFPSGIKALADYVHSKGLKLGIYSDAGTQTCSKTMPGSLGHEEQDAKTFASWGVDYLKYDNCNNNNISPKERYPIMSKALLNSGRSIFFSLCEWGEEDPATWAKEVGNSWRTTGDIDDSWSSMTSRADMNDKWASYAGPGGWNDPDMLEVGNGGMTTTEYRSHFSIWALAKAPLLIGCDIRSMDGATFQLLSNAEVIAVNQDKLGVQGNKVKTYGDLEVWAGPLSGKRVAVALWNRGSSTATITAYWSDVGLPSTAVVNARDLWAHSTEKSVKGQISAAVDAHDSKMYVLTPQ
Chain of Bile acid receptor (Homo sapiens) (Q96RI1 whole entry, looked up): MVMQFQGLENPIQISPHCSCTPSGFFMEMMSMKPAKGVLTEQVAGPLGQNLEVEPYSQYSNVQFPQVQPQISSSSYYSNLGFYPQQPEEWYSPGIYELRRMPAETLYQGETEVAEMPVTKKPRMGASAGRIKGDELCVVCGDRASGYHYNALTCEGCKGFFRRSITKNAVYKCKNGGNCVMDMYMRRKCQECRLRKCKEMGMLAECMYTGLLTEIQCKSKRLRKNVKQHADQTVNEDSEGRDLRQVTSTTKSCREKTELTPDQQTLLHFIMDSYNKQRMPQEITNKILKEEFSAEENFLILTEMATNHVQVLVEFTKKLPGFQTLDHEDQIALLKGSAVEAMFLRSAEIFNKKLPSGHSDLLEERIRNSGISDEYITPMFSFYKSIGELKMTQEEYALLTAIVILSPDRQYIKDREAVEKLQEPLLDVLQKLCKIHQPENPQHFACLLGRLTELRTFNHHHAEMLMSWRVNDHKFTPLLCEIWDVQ
Chain of Arylsulfatase A (Homo sapiens) (P15289 whole entry, looked up): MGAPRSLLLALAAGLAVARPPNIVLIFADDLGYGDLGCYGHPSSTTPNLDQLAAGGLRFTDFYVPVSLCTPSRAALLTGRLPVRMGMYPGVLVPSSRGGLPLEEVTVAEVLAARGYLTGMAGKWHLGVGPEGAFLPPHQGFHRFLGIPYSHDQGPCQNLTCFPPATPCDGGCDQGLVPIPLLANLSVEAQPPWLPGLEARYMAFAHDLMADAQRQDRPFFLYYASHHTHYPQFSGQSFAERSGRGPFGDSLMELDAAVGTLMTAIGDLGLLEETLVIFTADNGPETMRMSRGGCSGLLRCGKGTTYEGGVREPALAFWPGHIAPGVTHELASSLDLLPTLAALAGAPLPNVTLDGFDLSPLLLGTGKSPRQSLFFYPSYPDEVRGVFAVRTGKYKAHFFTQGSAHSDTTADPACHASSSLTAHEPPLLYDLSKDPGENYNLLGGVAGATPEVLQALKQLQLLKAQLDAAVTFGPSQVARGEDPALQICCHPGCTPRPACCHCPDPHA

CC(=O)N[C@H](C(=O)O)C(C)(C)SN=O
inactive: Potency [1] | outcome [2] | Potency [3] | Potency [4] | Potency [5] | Potency [6]

CCCCS(=N)(=O)CC[C@H](N)C(=O)O (some centres undefined)
inactive: Potency [1] | outcome [2] | Potency [3] | Potency [4] | Potency [5] | Potency [6]

NCCC1CCCC(CCN)N1 (centres undefined)
inactive: Potency [1] | outcome [2] | Potency [3] | Potency [4] | Potency [5] | Potency [6]

COC1(C2=NCCN2)COc2ccccc2O1 (centres undefined)
inactive: Potency [1] | outcome [2] | Potency [3] | Potency [4] | Potency [5] | Potency [6]

NCC(O)c1ccc(O)c(O)c1 (centres undefined)
inactive: Potency [1] | outcome [2] | Potency [3] | Potency [4] | Potency [5] | Potency [6]

N=C(N)SCCN
inactive: Potency [1] | outcome [2] | Potency [3] | Potency [4] | Potency [5] | Potency [6]

CC1CCN=C(N)S1 (centres undefined)
inactive: Potency [1] | outcome [2] | Potency [3] | Potency [4] | Potency [5] | Potency [6]

CC1CN(S(=O)(=O)c2cccc3cnccc23)CCN1 (centres undefined)
inactive: Potency [1] | outcome [2] | Potency [3] | Potency [4] | Potency [5] | Potency [6]

OCC1NCC(O)C(O)C1O (centres undefined)
inactive: Potency [1] | outcome [2] | Potency [3] | Potency [4] | Potency [5] | Potency [6]

NC(N)=N[C@@H](CCC(=O)O)C(=O)O
inactive: Potency [1] | outcome [2] | Potency [3] | Potency [4] | Potency [5] | Potency [6]

N[C@@H](Cc1ccc(F)cc1)C(=O)O
inactive: Potency [1] | outcome [2] | Potency [3] | Potency [4] | Potency [5] | Potency [6]

C#CCN1C(C)=C(C(=O)OC)C(c2cccc([N+](=O)[O-])c2)C(C(=O)OCC)=C1C (centres undefined)
inactive: Potency [1] | outcome [2] | Potency [3] | Potency [4] | Potency [5] | Potency [6]

CCCCCCCCCCCCCCCCCCNC(=O)OCC(COP(=O)([O-])OCC[n+]1ccsc1)OC (centres undefined)
inactive: Potency [1] | outcome [2] | Potency [3] | Potency [4] | Potency [5] | Potency [6]

O=C(O)[C@H]1NCCC[C@H]1C(=O)O
inactive: Potency [1] | outcome [2] | Potency [3] | Potency [4] | Potency [5] | Potency [6]

N[C@@H](CCCC(=O)O)C(=O)O
inactive: Potency [1] | outcome [2] | Potency [3] | Potency [4] | Potency [5] | Potency [6]

Oc1cc(O)c2c(c1)O[C@H](c1ccc(O)c(O)c1)[C@@H](O)C2
inactive: Potency [1] | outcome [2] | Potency [3] | Potency [4] | Potency [5] | Potency [6]

COC(=O)C(N)Cc1ccc(Cl)cc1 (centres undefined)
inactive: Potency [1] | outcome [2] | Potency [3] | Potency [4] | Potency [5] | Potency [6]

Cn1c(=O)c2c(nc(/C=C/c3cccc(Cl)c3)n2C)n(C)c1=O
inactive: Potency [1] | outcome [2] | Potency [3] | Potency [4] | Potency [5] | Potency [6]

O=C(O)/C=C/c1cnc[nH]1
inactive: Potency [1] | outcome [2] | Potency [3] | Potency [4] | Potency [5] | Potency [6]

O=C(O)/C(=C/c1c(C(=O)O)[nH]c2cc(Cl)cc(Cl)c12)c1ccccc1
inactive: outcome [7] | Potency [1] | outcome [2] | Potency [3] | Potency [4] | Potency [5] | Potency [6]

Oc1ccc(C2CNCc3sccc32)cc1O (centres undefined)
inactive: Potency [1] | outcome [2] | Potency [3] | Potency [4] | Potency [5] | Potency [6]

CC(=O)[C@H]1CCC2C3CC=C4C[C@@H](OS(=O)(=O)O)CC[C@]4(C)C3CC[C@@]21C (some centres undefined)
inactive: Potency [1] | outcome [2] | Potency [8] | Potency [3] | Potency [4] | Potency [5] | Potency [6]

N=S(=O)(O)Cc1noc2ccccc12
inactive: Potency [1] | outcome [2] | Potency [3] | Potency [4] | Potency [5] | Potency [6]

O=C(c1cc(O)c(O)c([N+](=O)[O-])c1)c1ccccc1F
inactive: outcome [7] | Potency [1] | outcome [2] | Potency [3] | Potency [4] | Potency [5] | Potency [6]

O=c1onc2cnc3ccccc3n12
inactive: outcome [7] | Potency [1] | outcome [2] | Potency [3] | Potency [4] | Potency [5] | Potency [6]

COc1ccccc1N1CCN(CCCNc2c(C)c(=O)n(C)c(=O)n2C)CC1
inactive: outcome [7] | Potency [1] | outcome [2] | Potency [3] | Potency [4] | Potency [5] | Potency [6]

CC(C)NC[C@H](O)COc1cccc2[nH]ccc12
inactive: outcome [7] | outcome [9] | Potency [1] | outcome [2] | outcome [10] | Potency [3] | Potency [4] | Potency [5] | Potency [6]

N[C@H]1CONC1=O
inactive: Potency [1] | outcome [2] | Potency [3] | Potency [4] | Potency [5] | Potency [6]

CN1CCc2cc(O)c(O)cc2C(c2ccccc2)C1 (centres undefined)
inactive: Potency [1] | outcome [2] | Potency [3] | Potency [4] | Potency [5] | Potency [6]

C=CC1(C)CC(=O)C2(O)C(C)(O1)C(OC(C)=O)C(O)C1C(C)(C)CCC(O)C12C (centres undefined)
inactive: Potency [1] | outcome [2] | Potency [3] | Potency [4] | Potency [5] | Potency [6]

O=C(O)CC[C@@H](C(=O)O)N1C(=O)c2ccccc2C1=O
inactive: outcome [7] | Potency [1] | outcome [2] | Potency [3] | Potency [4] | Potency [5] | Potency [6]

CCCc1c(-c2ccc(O)cc2)nn(-c2ccc(O)cc2)c1-c1ccc(O)cc1
inactive: outcome [7] | outcome [9] | outcome [2] | activation [11] 1.37% | Potency [3] | Potency [4] | Potency [5] | Potency [6]
active: Potency [1] 2000 nM
